Vif-APOBEC3G blk = blocks the Vif interaction with human APOBEC3G; HeLa A3G-eYFP + Vif (tagged APOBEC3G with the HIV-1 protein that degrades it), YFP fluorescence, overnight; Potency, µM (top dose mostly 46.1 µM), without a hit: at the top dose activity, negative = active, hits mostly inhibitors; 410,000 compounds, 0.076% hits; also: % is scaled to controls: 0 for no effect and ±100 for the full control effect; nearly all actives have a fitted effect of over 60% in size
Target sequence (Q9HC16 whole entry, looked up): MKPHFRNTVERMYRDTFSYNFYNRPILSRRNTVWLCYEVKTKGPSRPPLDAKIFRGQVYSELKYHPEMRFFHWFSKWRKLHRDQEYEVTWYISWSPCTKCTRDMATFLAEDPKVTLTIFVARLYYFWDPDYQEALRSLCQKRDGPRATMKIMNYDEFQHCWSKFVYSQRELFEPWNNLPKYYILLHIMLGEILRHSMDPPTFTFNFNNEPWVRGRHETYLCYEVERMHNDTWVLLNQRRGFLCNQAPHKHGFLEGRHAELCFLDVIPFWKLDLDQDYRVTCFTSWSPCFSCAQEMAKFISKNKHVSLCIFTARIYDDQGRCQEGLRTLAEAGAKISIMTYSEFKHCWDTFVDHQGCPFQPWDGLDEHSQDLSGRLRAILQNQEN
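Read-out is eYFP fluorescence (Ex 488/Em 500-530) from Vif-expressing HeLa A3G-eYFP cells; more signal means A3G escaped Vif-mediated degradation. Cells plated overnight, compound pinned in, incubated overnight at 37 deg C.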
Vif-A3F inh = inhibitors of Vif-A3F interaction; HeLa A3F-eYFP + Vif (tagged APOBEC3F with the HIV-1 protein that degrades it), YFP fluorescence increase; Potency, µM (titrated, usually from 46.1 µM), without a hit: at the top dose activity, negative = active; 390,000 compounds, 0.2% hits; also: % of control where 0% means no effect; nearly all actives have a fitted effect of over 65% in size
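HeLa cells stably expressing A3F-eYFP plus Vif, plated and incubated overnight at 37 deg C, then exposed to compounds overnight at 37 deg C. Blocked degradation read as raised yellow fluorescence (Ex 488/Em 500-530).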
Epigenetic reg = epigenetic control regulation, reporter derepression. AID 1865. 280,000 compounds, 0.2% hits. Potency, µM (titrated, usually from 53.9 µM), for inactives: at the top dose GFP activation, most hits filed as activators. murine LDR cells, GFP reporter derepression, 30 h; also: % of control where 0% means no effect; nearly all actives have a fitted effect of over 60% in size
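Murine LDR cells carrying a silenced, genomically integrated CMV-driven GFP reporter were exposed to compound for 30 hours at 37 C. After PBS washes, GFP-positive cells (20–120 um objects) were counted by laser-scanning microplate cytometry.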
PINK1 modulator = PINK1 expression modulation. 410,000 compounds, 0.2% hits. Potency, µM (doses to about 76.6 µM), for inactives: at the highest dose activation (PINK1 increase), actives largely listed as activators. AID 624263. PINK1 immunofluorescence, high-content cytometry, 24 h; active = well fitted activation curve with a large enough effect; inconclusive = small, poorly fitted or top-dose-only effect; cell line not stated here; also: % of control where 0% means no effect; nearly all actives have a fitted effect of over 65% in size
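Decision-based qHTS: stable cells, 24 h exposure to five compound concentrations, CCCP as control. Fixed cells stained for PINK1 plus nuclear, mitochondrial and cell markers, cytometer read.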
* hit, by the source's call. Most compounds without a hit are left out; they make up all but 0.52% or so of the library. Unless noted, calls follow the shape of the dose curve; as a rule, active = well fitted curve in the direction sought with a large enough effect; inconclusive = small, poorly fitted or top-dose-only effect, or another doubt; inactive = no such curve, though single readings can be large; an effect the other way counts as inactive or inconclusive. Potency is read from the fitted curve at half-maximal effect.

For COc1cc(-c2cc(O)c(-c3ccc4ccccc4n3)c(=O)[nH]2)cc(OC)c1OC the results were Vif-APOBEC3G blk 10µM*, Vif-A3F inh 11µM* and PINK1 modulator 25%.
COc1ccc(Cc2n[nH]c(=S)n2NC(=O)Nc2ccc(Cl)c(Cl)c2)cc1 was read as Vif-APOBEC3G blk 0%, Vif-A3F inh 1%, Epigenetic reg 1% and PINK1 modulator 40µM*.
For COc1ccc2nc3ccccc3nc2c1NC(=O)c1ccc(Br)cc1 the results were Vif-APOBEC3G blk inconclusive, Vif-A3F inh 6.3µM*, Epigenetic reg 5% and PINK1 modulator 14µM*.
`O=c1c(Cl)c2oc3ccccc3nc-2c2ccccc12` gave Vif-APOBEC3G blk inconclusive, Vif-A3F inh inconclusive, Epigenetic reg 22µM* and PINK1 modulator inconclusive.
For COC(=O)[C@@H]1CCCN1Cc1ccc2c(c1)CN(Cc1cccn1-c1ccccn1)CCO2 the results were PINK1 modulator 1%.
Screening COc1ccc(NC(=O)CSc2nc3ccccc3cc2Cc2ccccc2)cc1 returned Vif-APOBEC3G blk 1%, Vif-A3F inh 1%, Epigenetic reg 1% and PINK1 modulator 11µM*.
Screening CCC1(C2CCN(C(=O)c3cc(C)cc(C)c3)CC2)NC(=O)N(CCc2scnc2C)C1=O (stereo unspecified) returned PINK1 modulator 1%.
`COc1cccc(Cn2c(=O)c(-c3cccs3)nc3cnc(Nc4cccc(OC)c4)nc32)c1` gave PINK1 modulator 8%.
`CCN1C(=O)/C(=C2/Sc3ccccc3N2CC)SC1=S` gave Vif-APOBEC3G blk -2%, Vif-A3F inh 1% and PINK1 modulator 8%.
Cc1ncc2c(c1CNS(=O)(=O)N(C)C)CCN(C(=O)/C=C/c1ccccc1)C2 was read as PINK1 modulator 0%.
For Cc1ccc2cc(CNC(C)CO)c(N3CCC(O)CC3)nc2c1 (stereo unspecified) the results were PINK1 modulator 0%.
For COc1cccc(N=C2NC(=O)/C(=C/c3cc([N+](=O)[O-])ccc3O)S2)c1 the results were Vif-APOBEC3G blk inconclusive, Vif-A3F inh 25µM* and PINK1 modulator 0%.
CCOc1ccc(C(=O)COC(=O)Cc2n[nH]c(=O)c3ccccc23)cc1 was read as Vif-APOBEC3G blk 8.9µM*, Vif-A3F inh 8% and PINK1 modulator 6%.
For COCCCNc1nc2ccccc2nc1NS(=O)(=O)c1ccc(C)cc1 the results were Vif-APOBEC3G blk -7%, Vif-A3F inh inconclusive, Epigenetic reg 4% and PINK1 modulator 2%.
For CCn1c2ccccc2c2cc(NC(=O)c3ccc(=O)oc3)ccc21 the results were Vif-APOBEC3G blk -22%, Vif-A3F inh 11µM*, Epigenetic reg 1% and PINK1 modulator 2%.
CCOc1ccc(S(=O)(=O)Nc2ccccc2C(=O)Nc2ccccc2N2CCOCC2)cc1 was read as Vif-APOBEC3G blk -2%, Vif-A3F inh -2%, Epigenetic reg -5% and PINK1 modulator 11µM*.
Cc1occc1C(=O)NCCN1Cc2ccccc2OC(c2ccccc2F)C1 (stereo unspecified) was read as PINK1 modulator 0%.
Screening Cc1cc(NC(=O)c2ccco2)cc(-c2nc3cc(Cl)ccc3o2)c1O returned Vif-APOBEC3G blk inconclusive, Vif-A3F inh 11µM*, Epigenetic reg inconclusive and PINK1 modulator 11%.
For Cc1ccc(CNc2ncnc3sc(C(=O)N4CCC(N5CCCC(O)C5)CC4)c(C)c23)o1 (stereo unspecified) the results were PINK1 modulator 1%.
For Cc1occc1C(=O)Nc1cccc(-c2nc(CNC(=O)c3ccc(N4CCCCC4)cc3)c(C)o2)c1 the results were PINK1 modulator 1%.
`Cc1cnc(-n2ncc(C(=O)NCc3ccncc3)c2C2CC2)nc1-c1cccs1` gave PINK1 modulator 1%.
`COc1ccc(C(=O)c2sc3nc4c(c(C(F)(F)F)c3c2N)CN(C(C)=O)CC4)cc1OC` gave Vif-APOBEC3G blk inconclusive, Vif-A3F inh 22µM*, Epigenetic reg 4% and PINK1 modulator -2%.
Screening COc1ccc(N=Cc2c(O)c3ccccc3n2C(C)=O)cc1 returned Vif-APOBEC3G blk 13µM*, Vif-A3F inh 13µM*, Epigenetic reg 14% and PINK1 modulator 25µM*.
Screening Cc1cn2cc(CNC(=O)CN3Cc4ccccc4OC(c4ccccc4F)C3)nc2s1 (stereo unspecified) returned PINK1 modulator -1%.
For COc1cccc(C2Nc3ccc4ccccc4c3C3=C2C(=O)CCC3)c1O (stereo unspecified) the results were Vif-APOBEC3G blk inconclusive, Vif-A3F inh 11µM* and PINK1 modulator 6%.

High-throughput results (PubChem BioAssay)
